22 compounds from the supplement of paper PMC4709259 can be followed below.

Structures can show the parent of a compound that is named as a salt. ± gives the standard deviation.

The test system of this assay is Jurkat. Nature of the assay: cell count relative to DMSO control (fraction of control); higher = more cells (less growth inhibition). Conditions: 48 h.
Take `CC(COc1ccccc1)N(CCCl)Cc1ccccc1` (configuration not stated) [Phenoxybenzamine·HCl] (concentration: 25 µM): the cell count turned out to be 0.746 ± 0.08.

`CC(=O)O[C@H]1C(=O)[C@@]2(C)[C@H]([C@H](OC(=O)c3ccccc3)[C@]3(O)C[C@H](OC(=O)[C@H](O)[C@@H](NC(=O)c4ccccc4)c4ccccc4)C(C)=C1C3(C)C)[C@]1(OC(C)=O)CO[C@@H]1C[C@@H]2O` [Paclitaxel (Taxol)] (concentration: 25 nM) displayed a cell count of 0.4 ± 0.048. `COCCOC(=O)C1=C(C)NC(C)=C(C(=O)OC(C)C)C1c1cccc([N+](=O)[O-])c1` (configuration not stated) [Nimodipine] (concentration: 25 µM): the cell count is 0.628 ± 0.17.

The compound `COc1ccc(CC2c3cc(OC)c(OC)cc3CC[N+]2(C)CCC(=O)OCCCCCOC(=O)CC[N+]2(C)CCc3cc(OC)c(OC)cc3C2Cc2ccc(OC)c(OC)c2)cc1OC` (configuration not stated) [Atracurium Besylate] (concentration: 25 µM) yielded a cell count of 0.264 ± 0.023. Compound `C[C@H](CCC(=O)O)[C@H]1CC[C@H]2[C@@H]3[C@H](O)C[C@@H]4C[C@H](O)CC[C@]4(C)[C@H]3CC[C@]12C` [Chenodiol (Chenodeoxycholic Acid)] (concentration: 25 µM) had a cell count of 0.838 ± 0.13. The result for `O=C(O)P(=O)(O)O` [Foscarnet·Na (Sodium Phosphonoformate Tribasic Hexahydrate)] (concentration: 25 µM) reads 0.59 ± 0.027.

In the case of `CN(C/C=C/c1ccccc1)Cc1cccc2ccccc12` [Naftifine·HCl] (concentration: 25 µM), the cell count worked out at 0.848 ± 0.089. Compound `CC(C)(C)C(=O)OCOP(=O)(COCCn1cnc2c(N)ncnc21)OCOC(=O)C(C)(C)C` [Adefovir Dipivoxil] (concentration: 25 µM) had a cell count of 0.23 ± 0.019. Take `CN[C@@H]1[C@H](O)[C@H](NC)[C@H]2O[C@@]3(O)C(=O)C[C@@H](C)O[C@H]3O[C@@H]2[C@H]1O` [Spectinomycin·HCl Pentahydrate] (concentration: 25 µM): the cell count amounted to 0.941 ± 0.16. Regarding `Cc1c(OCC(F)(F)F)ccnc1C[S+]([O-])c1nc2ccccc2[nH]1` (configuration not stated) [Lansoprazole] (concentration: 25 µM), the cell count worked out at 0.617 ± 0.01. In turn, `C[C@H]1C[C@@H]2[C@H]([C@@H](O)C[C@@]3(C)[C@H]2CC[C@]3(O)C(=O)CO)[C@@]2(C)C=CC(=O)C=C12` [Methylprednisolone] (concentration: 25 µM) gave a cell count of 0.873 ± 0.025. For the compound `CCC(=O)O[C@]1(C(=O)CCl)[C@@H](C)C[C@H]2[C@@H]3CCC4=CC(=O)C=C[C@]4(C)[C@@]3(F)[C@@H](O)C[C@@]21C` [Clobetasol Propionate] (concentration: 25 µM), the cell count came out at 0.881 ± 0.18. The result for `CC(C)NCC(O)COc1cccc2[nH]ccc12` (configuration not stated) [Pindolol] (concentration: 25 µM) reads 0.644 ± 0.16; that for `CCN(CC)CC#CCOC(=O)C(O)(c1ccccc1)C1CCCCC1` (configuration not stated) [Oxybutynin Chloride] (concentration: 25 µM), 0.895 ± 0.049.

`CCN(CC)CCOC(=O)C1(C2CCCCC2)CCCCC1` [Dicyclomine·HCl] (concentration: 25 µM) returned a cell count of 0.922 ± 0.054. `CCCCCN(C)CCC(O)(P(=O)(O)O)P(=O)(O)O` [Ibandronate·Na Monohydrate] (concentration: 25 µM) showed a cell count of 0.298 ± 0.14. Consider `CCC1=C[C@@H]2CN(C1)Cc1c([nH]c3ccccc13)[C@@](C(=O)OC)(c1cc3c(cc1OC)N(C)[C@H]1[C@@](O)(C(=O)OC)[C@H](OC(C)=O)[C@]4(CC)C=CCN5CC[C@]31[C@@H]54)C2` [Vinorelbine] (concentration: 250 nM), for which the cell count turned out to be 0.559 ± 0.048. For the compound `CCOC(=O)C1=C(C)NC(C)=C(C(=O)OC)C1c1cccc(Cl)c1Cl` (configuration not stated) [Felodipine] (concentration: 25 µM), the cell count amounted to 0.922 ± 0.12. The result for `COC(=O)Nc1nc2cc(C(=O)c3ccccc3)ccc2[nH]1` [Mebendazole] (concentration: 250 nM) reads 0.686 ± 0.074; that for `CC(C[N+](C)(C)C)OC(N)=O` (configuration not stated) [Bethanechol Chloride] (concentration: 25 µM), 0.393 ± 0.12; that for `NNc1nncc2ccccc12` [Hydralazine·HCl] (concentration: 25 µM), 0.537 ± 0.045.

Compound `CC1(C)S[C@@H]2[C@H](NC(=O)[C@H](N)c3ccc(O)cc3)C(=O)N2[C@H]1C(=O)O` [Amoxicillin] (concentration: 25 µM) showed a cell count of 0.866 ± 0.063.
